# Measured values from PubChem BioAssay AID485270 (The Scripps Research Institute Molecular Screening Center, 2010).
# The campaign covered roughly 330,000 compounds. About 5,800 (1.8%) were called active. Cut-off read from the data, not from the text of the source: active = inhibition mostly above about 38% (no sharp cut-off); inactive = mostly below about 40%. The sample as a whole holds a higher share of actives than the screen did.
# Target: Orexin/Hypocretin receptor type 1 (Homo sapiens) (UniProt O43613)
# Sequence (O43613 whole entry, looked up): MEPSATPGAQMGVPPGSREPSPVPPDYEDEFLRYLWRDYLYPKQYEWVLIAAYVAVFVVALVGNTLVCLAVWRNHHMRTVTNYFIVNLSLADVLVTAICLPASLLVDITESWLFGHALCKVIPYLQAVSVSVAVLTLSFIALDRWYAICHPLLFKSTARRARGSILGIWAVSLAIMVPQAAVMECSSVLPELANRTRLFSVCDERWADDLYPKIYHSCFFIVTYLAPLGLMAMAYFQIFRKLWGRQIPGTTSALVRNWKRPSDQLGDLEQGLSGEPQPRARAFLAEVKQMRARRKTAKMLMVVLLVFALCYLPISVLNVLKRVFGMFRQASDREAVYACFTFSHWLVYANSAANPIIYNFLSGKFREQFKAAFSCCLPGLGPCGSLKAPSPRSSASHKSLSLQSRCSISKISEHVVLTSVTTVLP
# Experiment: antagonists of human orexin 1 receptor (OX1R) (AID 485270);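 note: 0% = agonist challenge alone and 100% = reference antagonist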
# Conditions: OX1R-expressing cells, FRET antagonist read-out; at 6.6 µM; stronger effect = higher value
row,SMILES,inhibition
1,COc1cccc(NC(=O)NCc2ccc(F)cc2)c1,-5.5% (inactive)
2,CN(C(=O)c1cccc(NC(=O)Cc2cccc([N+](=O)[O-])c2)c1)C1CCCCC1,10.1% (inactive)
3,CCN(C[C@H]1N[C@@](CC)(C(=O)OC)[C@H]2C(=O)N(Cc3ccccc3)C(=O)[C@@H]12)S(=O)(=O)c1ccc(C(F)(F)F)cc1,5.19% (inactive)
4,CCn1c(O)c(N=NC2=NC(=O)CS2)c2cc(C)ccc21,101% (active)
5,CCN(C(=O)COC(=O)c1sccc1C)c1c(N)n(Cc2ccccc2)c(=O)[nH]c1=O,21.4% (inactive)
6,CC(=O)Nc1ccc(Nc2c([N+](=O)[O-])cc(S(C)(=O)=O)cc2[N+](=O)[O-])cc1,98% (active)
7,CN=C(Nc1cccc(S(=O)(=O)N2CCOCC2)c1)c1ccccc1,2.1% (inactive)
8,N/C(=N\OC(=O)c1ccc2c(c1)OCO2)c1ccc(Br)cc1,10.9% (inactive)
9,O=C(Cn1cnc2c(OCc3ccccc3)ncnc21)NCc1nc2ccccc2[nH]1,14.3% (inactive)
10,O=C(Cc1ccc(Cl)c(Cl)c1)Nc1ccc(SC(F)F)cc1,17.7% (inactive)
11,CC1(C)C[C@H]2C3=CCC4[C@@]5(C)CC[C@H](O)[C@](C)(CO)C5CC[C@@]4(C)[C@]3(C)C[C@@H](O)[C@@]2(CO)[C@@H](O)[C@@H]1O (stereo not given in full),6.35% (inactive)
12,Cc1cc(C(C)(C)C)oc1C(=O)N(CC(=O)NC1CCCC1)Cc1ccc(Cl)cc1,22.5% (inactive)
13,COc1ccc(/C=C2\SC(=O)N(CCC(=O)NCCCn3ccnc3)C2=O)cc1,33.5% (inactive)
14,COCCn1c(C)cc(C(=O)CSc2nc3ccccc3c(=O)n2C(C)COC)c1C (stereo not given),9.56% (inactive)
15,Cc1ccc(N(CC(=O)Nc2cc(C)cc(C)c2)S(=O)(=O)c2cccc3nonc23)cc1,46.5% (active)
16,CCN1C(=O)/C(=C2\SC(N3CCCCC3)=NC2=O)c2ccccc21,42.2% (active)
17,COCCn1c(C)cc(C(=O)CN2c3cccc4cccc(c34)S2(=O)=O)c1C,24.1% (inactive)
18,O=C(COC(=O)c1ccc(O)cc1O)c1ccc2c(c1)OCCO2,9.27% (inactive)
19,Cc1nn(C)cc1/C=N/NC(=O)c1sc2ccccc2c1Cl,72.5% (active)
20,O=C(c1ccc(S(=O)(=O)NCc2ccco2)cc1)N1CCN(c2ccccc2)CC1,11.5% (inactive)
21,COc1ccc(NS(=O)(=O)c2cccc3nsnc23)cc1Cl,12.4% (inactive)
22,Fc1ccccc1/C=N/n1c(-c2cccnc2)n[nH]c1=S,11.6% (inactive)
23,CC(C)NC(=O)Nc1cccc2c1O[C@H](CN(C)S(=O)(=O)c1cccs1)[C@@H](C)CN([C@H](C)CO)C2=O,-2.12% (inactive)

row,SMILES,inhibition
1,CC(=O)N/N=C/c1cc2c(cc1[N+](=O)[O-])OCO2,98.3% (active)
2,CN(CC(=O)NCCc1ccc(S(N)(=O)=O)cc1)CC(=O)Nc1ccc(Cl)cc1,3.5% (inactive)
3,CCOC(=O)Cc1ncccc1C(=O)Nc1ccc(OC)cc1,25.1% (inactive)
4,Cc1cc(NC(=O)COc2ccc([N+](=O)[O-])cc2)no1,3.47% (inactive)
5,C/C=C/c1ccc(OCC(=O)NNC(=O)CN(C)S(=O)(=O)c2ccc(C)cc2)c(OC)c1,0.57% (inactive)
6,C[C@H]1COC(=O)[C@H](CC(=O)OC(C)(C)C)C/C=C\C[C@@H](CC(=O)N[C@H](CO)Cc2ccccc2)C(=O)N1,0.64% (inactive)
7,COc1ccc(NC(=O)CNc2cc(S(=O)(=O)N3CCOCC3)ccc2N2CCOCC2)c(OC)c1,17.1% (inactive)
8,CCOC(=O)C1CCN(CC(=O)Nc2ccc(OC)c(S(=O)(=O)N3CCCCC3)c2)CC1,7.12% (inactive)
9,Cc1ccc(S(=O)(=O)N2C[C@@H]3CCCC[C@@H]3[C@@H](C)[C@H]2c2cn(Cc3ccccc3)c3ccc(F)cc23)cc1,3.67% (inactive)
10,CC1CCCCC1NC(=O)CCS(=O)(=O)c1ccc2c(c1)NC(=O)CO2 (stereo not given),-0.2% (inactive)
11,Cn1cnnc1Sc1ccc(S(C)(=O)=O)cc1[N+](=O)[O-],95.8% (active)
12,O=C(CCc1ccccc1)Nc1ncc([N+](=O)[O-])s1,52.7% (active)
13,COC(=O)CSc1snnc1-c1ccc(Cl)c(Cl)c1,33.7% (inactive)
14,COc1ccc(CNC(=O)C2CCN(C(=O)c3ccco3)CC2)cc1,14.6% (inactive)
15,COc1ccc(S(=O)(=O)N2CCN(c3cnccn3)CC2)cc1,16.4% (inactive)
16,CCOc1ccccc1OCC(=O)Nc1ccccc1C(=O)NC1CC1,9.29% (inactive)
17,O=C(CSc1nnc(-c2ccncc2)o1)Nc1cccc(Cl)c1,4.25% (inactive)
18,CCC1(CC)Cc2ccccc2-c2nc3ccccc3c(=O)n21,8.19% (inactive)
19,COc1ccccc1NC(=O)CN(c1ccccc1OC)S(=O)(=O)c1ccccc1,75.8% (active)
20,C/C(=N\NC(=O)c1ccc2ccccc2c1)c1cccnc1,7.2% (inactive)
21,CN1CCN(/N=C/c2ccc(C#N)cc2)CC1,37.9% (inactive)
22,CN(C(=O)CSc1nnnn1-c1ccccc1)C1CCCCC1,9.05% (inactive)
23,CN(C)CCNC(=O)/C(=C/c1cccc([N+](=O)[O-])c1)NC(=O)c1ccccc1,12.9% (inactive)

row,SMILES,inhibition
1,CCN(C(=O)CSc1cccc[n+]1[O-])c1ccccc1,0.91% (inactive)
2,CC(C)(C)NC(=O)CN(C(=O)c1csnn1)c1ccccc1-c1ccccc1,67.4% (active)
3,CCCCC[C@@H]1C=C(C(=O)O)[C@H](c2ccc(C#N)cc2)N1S(=O)(=O)c1ccc(C)cc1,10.8% (inactive)
4,C[N+](C)(CCCCCC[N+](C)(C)CCCN1C(=O)c2cccc3cccc(c23)C1=O)CCCN1C(=O)c2cccc3cccc(c23)C1=O,68.8% (active)
5,CS(=O)(=O)c1ccc(C(=O)NNC(=O)c2cccs2)cc1,1.62% (inactive)
6,Cc1ccc(S(=O)(=O)N2CCN(CC(=O)N/N=C/c3cc([N+](=O)[O-])ccc3Cl)CC2)cc1,19.3% (inactive)
7,COc1ccc(CNc2nc(NCc3ccc(OC)cc3)c3ncn(C4CCCC4)c3n2)cc1,15.3% (inactive)
8,CC(NCC(=O)Nc1ccccc1C(=O)NC1CC1)c1ccccc1Cl (stereo not given),29.4% (active)
9,Cc1ccc2c(c1)C1C[N+](C)(CC(=O)c3ccccc3)CCC1N2C(=O)c1ccccc1Cl (stereo not given),7.24% (inactive)
10,CCCOc1ccc(Cc2c(Cl)nc(SC)nc2NC)cc1,48.2% (active)
11,CNC[C@@H]1Oc2c(NS(C)(=O)=O)cccc2C(=O)N([C@@H](C)CO)C[C@H]1C,-1.47% (inactive)
12,O=C(N/N=C/c1ccc2c(c1)OCO2)C(=O)N1CCCC1,15% (inactive)
13,Cc1cc(C)c(C#N)c(SCc2[nH]nc3c2C(c2ccccc2)C(C#N)=C(N)O3)n1 (stereo not given),60.2% (active)
14,O=C(NCCNc1ccccc1[N+](=O)[O-])c1ccccc1F,9.6% (inactive)
15,CC(C)OC(=O)c1c(NC(=O)c2ccco2)sc2c1CCCC2,12.4% (inactive)
16,CN1C(=O)[C@H]2[C@@H](/C=C/c3ccccc3)N3C(=O)CN(Cc4ccc(-c5ccccc5)cc4)C(=O)[C@@]3(C)[C@H]2C1=O,-0.45% (inactive)
17,CCN1/C(=C\c2ccc3ccccc3[n+]2CC)Sc2cc(C)ccc21,69.9% (active)
18,Cc1ccc(S(=O)(=O)N2CCN(C(=O)Cn3c(=O)cnc4ccccc43)CC2)c(C)c1,16.2% (inactive)
19,CC1CCCCC1NC(=O)Cn1c(=O)cnc2ccccc21 (stereo not given),7.4% (inactive)
20,COc1ccc(NC(=O)C2CCCN(S(=O)(=O)c3cccc4cccnc34)C2)cc1OC (stereo not given),22.1% (inactive)
21,O=C1CSc2ccc(C(=O)NCc3ccccn3)cc2N1,3.47% (inactive)
22,C/C(N)=C(/C#N)C(=O)COC(=O)c1cc(-c2cccc(Br)c2)nc2ccccc12,44.3% (inactive)
23,Cc1cccc(C)c1NC(=O)CCS(=O)(=O)c1cccc2nsnc12,70.3% (active)

row,SMILES,inhibition
1,CN(C(=O)CSc1cccc[n+]1[O-])C1CCCCC1,1.33% (inactive)
2,N/C(=N\OC(=O)c1ccc([N+](=O)[O-])cc1)c1ccccn1,53.4% (inactive)
3,Cc1noc(C)c1S(=O)(=O)N(CC(=O)NCc1ccc(Cl)cc1)c1ccc2c(c1)OCO2,80.7% (active)
4,COc1ccc(CCNC(=O)C(=O)NCC2CCCN2S(=O)(=O)c2cccs2)cc1OC (stereo not given),17.3% (inactive)
5,CC1CN(C(=O)c2ccccc2NS(=O)(=O)c2cccc([N+](=O)[O-])c2)CC(C)O1 (stereo not given),27.1% (inactive)
6,Cc1ccc(C)c(NS(=O)(=O)c2c(C)[nH]c(C)c2C(=O)N2CCCCC2)c1,49.2% (active)
7,COc1cc(OC)cc(C(=O)NC(C(=O)N2CCC2)C(C)C)c1 (stereo not given),4.23% (inactive)
8,O=C(NCc1ccc2c(c1)OCO2)c1cc([N+](=O)[O-])ccc1N1CCOCC1,19.9% (inactive)
9,C[C@H]1CN([C@@H](C)CO)C(=O)Cc2cc(NS(C)(=O)=O)ccc2O[C@@H]1CN(C)CC1CC1,1.83% (inactive)
10,c1ccc(-c2cc(-c3ccccc3)[nH]n2)cc1,10.7% (inactive)
11,Cn1nnnc1SCC(=O)Nc1sccc1C(N)=O,-1.46% (inactive)
12,COc1cccc(NC(=O)CN(C)C(=O)c2cc(C3CC3)nn2-c2ccccc2)c1,14% (inactive)
13,COC(=O)c1ccc(NC(=O)c2cc3c(CO)cnc(C)c3oc2=Nc2cccc(C(N)=O)c2)cc1,7.42% (inactive)
14,Cc1n[nH]c(=O)c2c(NC(=O)COC(=O)c3ncc(Cl)c(Cl)c3Cl)oc(C)c12,52.6% (active)
15,COc1ccc(-c2nc3cc(C)ccn3c2NC2CCCCC2)cc1SC1CCCCC1,11.5% (inactive)
16,COc1ccc(C(=O)NC2CC(C)(C)Cc3c2cnn3-c2ccccc2)c(OC)c1 (stereo not given),34.6% (inactive)
17,COc1ccc2sc(-c3ccc(N(C)C)cc3)c(C#CCO)c2c1,50.3% (active)
18,CCN(CC(=O)NCc1ccc(F)cc1)S(=O)(=O)c1ccc(Cl)s1,6.16% (inactive)
19,COc1ccc2ccccc2c1/C=N/NC(=O)c1cc(C)[nH]n1,39.3% (inactive)
20,COc1ccccc1-c1nnc2n1N=C(c1ccc(OC(F)F)c(OCC3CC3)c1)CS2,9.14% (inactive)
21,Cc1c(NC(=O)C(C)Oc2cccc(Cl)c2)c(=O)n(-c2ccccc2)n1C (stereo not given),16% (inactive)
